# Source: PubChem BioAssay
# WRN helicase inh – WRN helicase (human) inhibition | Q14191 | WRN helicase unwinding, fluorescent forked duplex, kinetic | Potency, µM (titrated, usually from 114 µM), without a hit: at the top dose activity change, negative = inhibition, hits mostly inhibitors | 0.46% of 360,000 active | AID 651768; note: % is set by controls: 0 for no effect and ±100 for the full control effect; nearly all actives have a fitted effect of over 55% in size
#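 Screening of the MLSMR collection measured strand separation of a quenched forked DNA duplex (100 nM) by 20 nM WRN with 2 mM ATP, all final. Compounds were preincubated with enzyme 15 min at room temperature.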
# POLB inh – inhibitors of human DNA polymerase beta. P06746. Pol beta primer extension/strand displacement, fluorescence kinetic. Potency, µM (highest dose often 114 µM), for the others: at the highest dose activity change, negative = inhibition, most hits filed as inhibitors. 1.3% of 340,000 active. AID 485314; note: % is set by controls: 0 for no effect and ±100 for the full control effect
#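 Pol beta (10 nM) and compounds were preincubated 15 min at room temperature, then 50 nM substrate (final) started primer extension/strand displacement. Reads were taken at 0 and 10 min; concentration-response data were fitted to a four-parameter Hill equation.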
# POLI inh – DNA polymerase iota (human) inhibition. Q9UNA4. Pol iota fluorescent replication assay, 10 min. Potency, µM (series often up to 115 µM), for inactives: at the highest dose activity, negative = inhibition, actives largely listed as inhibitors. 1% of 390,000 active
#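 Fluorescent replication assay read twice, at 0 min and 10 min after adding 50 nM (final) substrate. Enzyme (10 nM) and compounds were first incubated 15 min at room temperature; enzyme-free buffer wells were negative controls.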
# FEN1 inh – human FEN1 inhibition | P39748 | Recombinant FEN1 flap cleavage, fluorescence, 15 min | Potency, µM (titrated, usually from 114 µM), for the others: at the top dose activity change, negative = inhibition, usual class: inhibitors | 0.35% of 390,000 active; note: % is set by controls: 0 for no effect and ±100 for the full control effect; nearly all actives have a fitted effect of over 65% in size
#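 With each library titrated from low to high concentration, compounds met 10 nM FEN1 for 15 min at room temperature before 50 nM substrate was added; readings at 0 and 15 min fed four-parameter Hill curve fits.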
# POLH inh – blocks human DNA polymerase eta activity. 1.2% of 390,000 active. Q9Y253. Potency, µM (highest dose often 114 µM), without a hit: at the highest dose activity change, negative = inhibition, hits mostly inhibitors. recombinant Pol eta, fluorescent DNA replication assay; note: % is set by controls: 0 for no effect and ±100 for the full control effect
#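 Pol eta (10 nM) was preincubated with compounds for 15 min at room temperature, after which fluorescent replication substrate (50 nM final) was added to start the reaction. Fluorescence was read kinetically at 0 and 10 min.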
# Pol kappa inh – blocks human DNA polymerase kappa activity | 0.53% of 400,000 active | Potency, µM (doses to about 107 µM), inactives show at the highest dose activity, negative = inhibition, usual class: inhibitors | purified Pol kappa, fluorescent DNA synthesis assay, 10 min | AID 588579 | Q9UBT6; note: % is set by controls: 0 for no effect and ±100 for the full control effect
#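 Here, compound and 10 nM enzyme are combined for 15 min at room temperature; adding 50 nM substrate (final) starts DNA synthesis, tracked by fluorescence at 0 and 10 min against buffer-only wells.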
# * hit, by the source's call; ? = inconclusive; . = not tested or not shown; [ ] = dose if it differs, or a comment. Sampled rows, rich in hits. Any-hit rate of the full collection: about 2.4%. Calls come from the whole dose curve; as a rule, active = well fitted curve in the direction sought with a large enough effect; inconclusive = small, poorly fitted or top-dose-only effect, or another doubt; inactive = no such curve, though single readings can be large; an effect the other way counts as inactive or inconclusive. Potency is the fitted concentration of half-maximal effect.
SMILES,WRN helicase inh,POLB inh,POLI inh,FEN1 inh,POLH inh,Pol kappa inh
COc1cc(C(c2c(C)[nH][nH]c2=O)c2c(C)[nH][nH]c2=O)ccc1OS(=O)(=O)c1ccc(C)cc1,-11%,-10%,3.5µM*,-15%,-3%,-7%
Cc1cccc(Oc2cc([N+](=O)[O-])cc3c2C(=O)Nc2ccccc2O3)c1,16%,?,79µM*,-5%,?,-17%
COc1ccccc1NC(=O)Cn1cncc1-c1ccc([N+](=O)[O-])cc1,-4%,1%,?,2%,-11%,-2%
COc1ccc(CNC(=O)C2CCN(C(=O)c3ccc(-n4ccc5ccccc54)s3)CC2)cc1,.,6%,14%,-2%,-23%,-2%
CCOc1ccc2nc(SCC(=O)NCc3ccc(OC)c(OC)c3)[nH]c2c1,8%,33%,-3%,8%,-19%,-5%
O=C(O)c1ccc(NC(CSCc2ccc(F)cc2)C(=O)O)c([N+](=O)[O-])c1 (configuration not stated),-2%,3%,79µM*,2%,-1%,-15%
Cc1c(C(=O)NNC(=O)c2csc(N3CCOCC3)n2)oc2ccc(Br)cc12,-6%,.,.,.,25µM*,.
CCN(CC)CCCNC(=O)c1nn(-c2ccc(C)cc2)c(=O)c2c1c1ccccc1n2C,.,-1%,-3%,?,.,-23%
O=C(CSc1nc(O)cc(=O)n1-c1ccccc1)NCc1ccccc1,-18%,3%,40µM*,-3%,-5%,-26%
CCCN(C(=O)COC(=O)c1cc(CC)c(C)s1)c1c(N)n(Cc2ccccc2)c(=O)[nH]c1=O,-8%[11.6 µM],.,40µM*,-11%,18µM*,?
COC(=O)CSc1nc(-c2ccccc2)nc2ccc(F)cc12,4%,-2%,12%,-20%,4%,-15%
COc1cc2c(NC3CCN(C)CC3)nc(N3CCCN(C)CC3)nc2cc1OCCCN1CCOCC1,.,.,-16%,22µM*,.,-7%
CCN(c1ccc(OC)cc1)S(=O)(=O)c1nnc(NC(=O)COc2ccc(C)cc2)s1,-5%,7.9µM*,-6%,4%,-2%,-16%
Oc1ccc(/C=N/N2CCCCC2)c(O)c1O,?,35µM*,?,?,-20%,?
Clc1nssc1=Nc1ccc(Br)cc1,40µM*,49%,121%,-20%,2%,-5%
Cc1ccc(CNC(=O)c2ccc(-n3c(C)cc4c3CCCC4)cc2)cc1,.,13%,-7%,-8%,-11%,-5%
O=C(NCCCc1cnc[nH]1)NCCCN(Cc1ccc(Cl)cc1)c1ccc(Br)cn1,.,.,?,-5%,.,-10%
CC1CCN(C(=O)COC(=O)/C=C/c2ccc(Br)o2)CC1,-7%[11.6 µM],.,18µM*,-9%,-12%,?
Cc1cc(C)cc(NC(=O)CSCc2nc3c(nnn3Cc3ccc(F)cc3)c(=O)[nH]2)c1,-28%[57.1 µM],.,45µM*,?,?,-39%
O=C(Nc1ccc(Cl)cn1)c1cc2c(s1)-c1ccccc1OC2,-5%,19%,11%,-17%,-2%,4%
Cc1ccc(C2=NN(C(=O)CCC(=O)O)C(c3cn(-c4ccccc4)nc3-c3ccc(C)cc3)C2)cc1 (configuration not stated),?,22µM*,1%,-32%,?,-5%[60.1 µM]
O=C1c2cccc3cc([N+](=O)[O-])cc(c23)C(=O)N1CC1CCCO1 (configuration not stated),-4%,13%,?,?,-10%,-10%
CCCC1=NN2C(=N)/C(=C\c3ccc(SCc4ccco4)o3)C(=O)N=C2S1,40µM*,13µM*,20µM*,?,3.5µM*,28µM*
CC1(C)N([O-])C2=C(CCCC2)[N+]1=O,-34%,25µM*,?,-10%,22µM*,?
